# Results taken from the supplement of paper PMC6522484.
# ± gives the standard deviation of the averaged measurements.
# Assays:
# DLD1 [1] = assay: cell viability (CellTiter-Glo) relative to plate median (fraction of plate median); higher = more viable cells; details: 5 µM; treatment time 24 h; reporter: 7TFP
# Procedure, shortened: (§1)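 Colorectal cancer cell lines stably carrying lentiviral TCF/Wnt firefly luciferase reporters (7TFP or TCF4/Wnt) were plated in 384-well plates and, 24 h later, given library compounds at a final 5 µM for 24 h. Firefly luciferase or CellTiterGlo luminescence was read on parallel plates with a Tecan F500 reader. Each well's signal was normalised to the plate median in webcellHTS2 (additive, without log transformation). Values are the mean of two independent replicates.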
# HCT116 = assay: as above; details: 5 µM; treatment time 24 h; reporter: TCF4/Wnt
# Procedure, shortened: as §1
# SW480 [2] = assay: as above; details: 5 µM; treatment time 24 h; reporter: 7TFP
# Procedure, shortened: as §1
# DLD1 [3] = assay: TCF/Wnt firefly luciferase reporter signal relative to plate median (fraction of plate median); higher = higher Wnt reporter signal; details: 5 µM; treatment time 24 h; reporter: 7TFP
# Procedure, shortened: as §1
# SW480 [4] = assay: as above; details: 5 µM; treatment time 24 h; reporter: 7TFP
# Procedure, shortened: as §1
SMILES,cell viability (DLD1 [1]),cell viability (HCT116),cell viability (SW480 [2]),TCF/Wnt firefly luciferase reporter signal (DLD1 [3]),TCF/Wnt firefly luciferase reporter signal (SW480 [4])
CCCCS(=N)(=O)CCC(N)C(=O)O (stereo not given),1.04 ± 0.021,0.948 ± 0.22,1.08 ± 0.014,1.05 ± 0.028,1.03 ± 0.11
CC(C)/C(O)=C1/C(=O)O[C@@H](c2ccoc2)[C@]2(C)C(O)[C@@H](O)[C@@]34OC5(C)OC67CC(C)(C(O)[C@]6(O)[C@@H](O)[C@]3(O5)C12)[C@H](CC(=O)O)[C@]74C (stereo not given in full),0.869 ± 0.11,0.985 ± 0.05,1 ± 0.026,1.04 ± 0.028,1.02 ± 0.042
Oc1c(Cl)cc(Cl)c(Cl)c1Cc1c(O)c(Cl)cc(Cl)c1Cl,0.934 ± 0.021,1.03 ± 0.1,1.02 ± 0.028,1.34 ± 0.18,1.15 ± 0.021
Cn1ccnc1S,0.997 ± 0.047,1.04 ± 0.021,0.981 ± 0.021,0.988 ± 0.088,0.95 ± 0.071
COc1cc(-c2coc3cc(OC)c(OC)c(OC)c3c2=O)cc(OC)c1OC,1.04 ± 0.08,1.18 ± 0.14,1.07 ± 0.064,1.05 ± 0.1,1.1 ± 0.028
COc1ccc(-c2c(O)c3c(OC)c4c(cc3oc2=O)OC(C)(C)C=C4)cc1,1.01,0.968 ± 0.088,0.9495 ± 0.0092,1.07 ± 0.014,1.07 ± 0.035
CN(C)CCOC(C)(c1ccccc1)c1ccccn1 (stereo not given),1.1 ± 0.2,0.947 ± 0.1,1.04 ± 0.042,0.999 ± 0.016,1.04 ± 0.014
C#C[C@]1(O)CC[C@H]2[C@@H]3CCC4=C(CCC(=O)C4)[C@H]3CC[C@@]21C,0.905 ± 0.022,0.974 ± 0.14,0.913 ± 0.014,1.07 ± 0.13,1.07 ± 0.057
COC(=O)[C@H](c1ccccc1Cl)N1CCc2sccc2C1,1.045 ± 0.0071,0.921 ± 0.02,1.07 ± 0.028,0.853 ± 0.041,0.906 ± 0.016
CC[C@H]1OC(=O)[C@H](C)[C@@H](O[C@H]2C[C@@](C)(OC)[C@@H](O)[C@H](C)O2)[C@H](C)[C@@H](O[C@@H]2O[C@H](C)C[C@H](N(C)C)[C@H]2O)[C@](C)(OC)C[C@@H](C)C(=O)[C@H](C)[C@@H](O)[C@]1(C)O,0.858 ± 0.099,0.931 ± 0.0071,1.05 ± 0.042,0.996 ± 0.021,1.125 ± 0.0071
COc1cc(OC)c2c(=O)c(-c3ccc4c(c3)OCO4)coc2c1,0.9395 ± 0.00071,1 ± 0.16,0.9755 ± 0.005,1.02 ± 0.066,1.02 ± 0.028
COc1cc(O)c2c(c1)C(=O)c1cc3c(c(OC)c1C2=O)[C@@H]1CCO[C@@H]1O3 [Aversin],1.24 ± 0.17,1.18 ± 0.021,1.12 ± 0.021,0.95 ± 0.059,1.02 ± 0.16
C[C@@H]1CC[C@H]2C(C)(C)[C@H]3C[C@@]12CC[C@@]3(C)O,1.02 ± 0.029,1.07 ± 0.057,1.03 ± 0.021,1.03 ± 0.014,0.94 ± 0.083
CCOC(=O)n1ccn(C)c1=S,0.985 ± 0.05,1.12,1.01 ± 0.035,0.9725 ± 0.0021,1.04 ± 0.014
COc1ccc(-c2cc(=O)c3c(O)cc(O[C@H]4O[C@H](CO[C@@H]5O[C@@H](C)[C@H](O)[C@@H](O)[C@H]5O)[C@@H](O)[C@H](O)[C@H]4O)cc3o2)cc1,0.995 ± 0.079,0.88 ± 0.1,0.979 ± 0.059,1.02 ± 0.029,0.9475 ± 0.00071
CC(CCc1ccc(O)cc1)NCCc1ccc(O)c(O)c1 (stereo not given),1.01 ± 0.018,1.06 ± 0.18,1 ± 0.037,0.928 ± 0.058,1.02 ± 0.088
CCCCCCCCCCCCCCCCCCOCC(O)CO (stereo not given),0.991 ± 0.084,0.989 ± 0.073,1.02 ± 0.021,1.035 ± 0.0071,1.01 ± 0.09
O=C1c2ccccc2C(=O)c2c1ccc(O)c2O,1.01 ± 0.074,1.05 ± 0.13,0.983 ± 0.053,1.09 ± 0.11,1.1 ± 0.13
CC1(C)O[C@@H]2[C@@H](CO[C@@]3(COS(N)(=O)=O)OC(C)(C)O[C@@H]23)O1,0.925 ± 0.042,1.04 ± 0.014,1.03 ± 0.052,1.12 ± 0.11,0.845 ± 0.12
C[C@]1(OC(=O)/C=C/c2ccccc2)C[C@@H](O)[C@]2(O)C=CO[C@@H](O[C@@H]3O[C@H](CO)[C@@H](O)[C@H](O)[C@H]3O)[C@@H]21,1.035 ± 0.0071,1.02 ± 0.11,1.06 ± 0.05,1.12 ± 0.028,1.03 ± 0.05
CCCCCCCCCCC[C@@H](C[C@@H]1OC(=O)[C@H]1CCCCCC)OC(=O)[C@H](CC(C)C)NC=O,0.83 ± 0.15,1.03 ± 0.12,0.972 ± 0.018,1.01 ± 0.13,0.933 ± 0.023
O=C1CC2(CCCC2)CC(=O)N1CCCCN1CCN(c2ncccn2)CC1,1.02 ± 0.028,0.895 ± 0.14,0.995 ± 0.021,1.07 ± 0.078,1.08 ± 0.021
CCN(CC)CCOCCOC(=O)C1(c2ccccc2)CCCC1,1.03 ± 0.13,0.887 ± 0.1,0.916 ± 0.013,1.12 ± 0.16,1.04 ± 0.028
CCOC(=O)Nc1nc2ccccc2[nH]1,1.03 ± 0.028,0.887 ± 0.016,1.06 ± 0.035,0.971 ± 0.056,0.959 ± 0.0057
Fc1ccc([C@@H]2CCNC[C@H]2COc2ccc3c(c2)OCO3)cc1,0.977 ± 0.021,1.02 ± 0.12,1.02 ± 0.021,1.1 ± 0.085,1.13 ± 0.042
COc1ccc(-c2cc(=O)c3c(O)cc(OC)c(OC)c3o2)c(OC)c1,0.978 ± 0.088,0.988 ± 0.016,1.02 ± 0.064,0.9025 ± 0.005,0.896 ± 0.067
C[C@@H]1[C@H](O)[C@@H](C)/C=C/C=C/C=C/C=C/C=C/C=C/C=C/[C@H](O[C@@H]2O[C@H](C)[C@@H](O)[C@H](N)[C@@H]2O)C[C@@H]2O[C@](O)(C[C@@H](O)C[C@@H](O)[C@H](O)CC[C@@H](O)C[C@@H](O)CC(=O)O[C@H]1C)C[C@H](O)[C@H]2C(=O)O,1.04 ± 0.076,1 ± 0.096,1.02 ± 0.089,1.06 ± 0.14,1.01 ± 0.018
COc1cc(/C=C/C(=O)CC(=O)/C=C/c2ccc(O)c(OC)c2)ccc1O,1.02 ± 0.061,1.02 ± 0.093,1.05 ± 0.014,1.13 ± 0.14,0.982 ± 0.14
OCCN1C[C@H](O)[C@@H](O)[C@H](O)[C@H]1CO,0.86 ± 0.15,0.957 ± 0.19,0.97 ± 0.025,0.954 ± 0.11,0.988 ± 0.06
Clc1cccc(Cl)c1NC1=NCCN1,0.987 ± 0.033,0.925 ± 0.16,0.988 ± 0.013,1.065 ± 0.0071,1.01 ± 0.11
